Data reported in PubChem BioAssay (NCATS).
Inconclusive results are not listed. Entries that show only a call come without a potency. Calls of active or inactive are those of the source. Unless noted, calls come from the whole dose curve; as a rule, active = well fitted curve in the direction sought with a large enough effect; inconclusive = small, poorly fitted or top-dose-only effect, or another doubt; inactive = no such curve, though single readings can be large; an effect the other way counts as inactive or inconclusive.

Legend:
[1] = qHTS assay for measurement of the activity of small molecule inhibitors on Zika virus induced Caspase-3 activity in human iPSC derived neural progenitor cells (hNPCs) (AID 1224857); note: nearly all actives have a fitted effect of over 65% in size; note: potency is the fitted concentration of half-maximal effect
Procedure, shortened: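 hNPCs seeded 350 cells/well, cultured 16–20 h; compounds added 1 h before ZIKV (2 FFU/cell), 37 C 6 h. Caspase-Glo 3/7 luminescence after 30 min RT; % inhibition from induction scaled to uninfected (0%) and infected (100%) wells.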

[2] = qHTS assay for measurement of the activity of small molecule inhibitors on Zika virus induced Caspase-3 activity in human astrocytoma cells (AID 1224859); note: potency is the fitted concentration of half-maximal effect
Procedure, shortened: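 Luminescence read-out (Caspase-Glo 3/7, 30 min RT) of caspase activity in SNB-19 cells infected 6 h with ZIKV, 2 FFU/cell, after 1 h compound pretreatment; % inhibition from induction normalised to uninfected (0%) and infected (100%) wells.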

[3] = Natriuretic polypeptide receptor (hNpr1) antagonism - Pilot counterscreen GloSensor control cell line (AID 1347045; calls by dose curve; note: potency is the fitted concentration of half-maximal effect)
Procedure, shortened: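 The SNP-driven cGMP luminescence signal (50 uM, 20 min, room temperature) was measured in GloSensor HEK293 control cells. Compounds were tested as a LOPAC titration series and preincubated for 30-50 min.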

[4] = target: Atrial natriuretic peptide receptor 1 (Homo sapiens) (UniProt P16066); assay: Natriuretic polypeptide receptor (hNpr1) antagonism - Pilot screen (AID 1347049; calls by dose curve;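 note: agonist-evoked cGMP luminescence read 20 min after hNppA addition; series mostly up to about 58 µM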)
Sequence of Atrial natriuretic peptide receptor 1 (Homo sapiens) (P16066 whole entry, looked up): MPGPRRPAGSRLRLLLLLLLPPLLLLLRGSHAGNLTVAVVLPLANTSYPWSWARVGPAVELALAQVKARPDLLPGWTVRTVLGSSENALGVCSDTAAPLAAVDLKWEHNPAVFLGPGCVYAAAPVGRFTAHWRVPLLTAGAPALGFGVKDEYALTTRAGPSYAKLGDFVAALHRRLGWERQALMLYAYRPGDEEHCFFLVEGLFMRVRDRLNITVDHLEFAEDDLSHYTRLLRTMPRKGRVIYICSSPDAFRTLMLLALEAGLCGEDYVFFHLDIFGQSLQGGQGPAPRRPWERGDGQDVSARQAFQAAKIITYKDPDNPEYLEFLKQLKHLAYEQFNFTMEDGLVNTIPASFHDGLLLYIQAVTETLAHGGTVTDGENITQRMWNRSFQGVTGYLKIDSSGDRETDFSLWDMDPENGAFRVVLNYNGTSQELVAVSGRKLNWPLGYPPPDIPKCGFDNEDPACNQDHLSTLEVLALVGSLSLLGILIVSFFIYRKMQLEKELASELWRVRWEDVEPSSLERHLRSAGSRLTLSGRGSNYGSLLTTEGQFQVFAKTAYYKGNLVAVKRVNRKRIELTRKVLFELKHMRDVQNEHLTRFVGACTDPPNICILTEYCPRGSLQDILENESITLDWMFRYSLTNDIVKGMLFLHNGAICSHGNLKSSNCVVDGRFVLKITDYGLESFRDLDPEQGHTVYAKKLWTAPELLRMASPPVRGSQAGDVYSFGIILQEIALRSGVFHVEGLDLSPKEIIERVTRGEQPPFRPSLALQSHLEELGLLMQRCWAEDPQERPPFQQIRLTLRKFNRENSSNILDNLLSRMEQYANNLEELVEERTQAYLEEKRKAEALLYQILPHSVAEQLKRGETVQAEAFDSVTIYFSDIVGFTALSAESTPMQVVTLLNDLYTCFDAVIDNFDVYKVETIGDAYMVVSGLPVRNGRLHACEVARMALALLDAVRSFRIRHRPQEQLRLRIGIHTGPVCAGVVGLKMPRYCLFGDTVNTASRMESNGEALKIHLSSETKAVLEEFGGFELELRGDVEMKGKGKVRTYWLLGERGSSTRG
Procedure, shortened: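 cGMP-sensor HEK293/hNpr1 cells, 1500/well, plated overnight at 37C. 2% GloSensor reagent, 2 h RT. Compound (23 nL pin transfer) 30 min RT, baseline luminescence pre-read. 0.1 nM hNppA, 20 min RT, post-read.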

[5] = P-glycoprotein substrates identified in KB-3-1 adenocarcinoma cell line, qHTS therapeutic library screen (AID 1346986); note: nearly all actives have a fitted effect of over 60% in size
Procedure, shortened: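 Viability by CellTiter-Glo after 72 h compound exposure at 37 degree C, 5% CO2. Cytotoxic call: curve class -1.1 to -2.4, maximum response >50%, AC50 < 10 uM, compared across KB-3-1 and P-gp-overexpressing KB-8-5-11.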

[6] = P-glycoprotein substrates identified in KB-8-5-11 adenocarcinoma cell line, qHTS therapeutic library screen (AID 1346987); note: series mostly up to about 44 µM; nearly all actives have a fitted effect of over 65% in size
Procedure, shortened: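 Human cervical adenocarcinoma KB-8-5-11 cells, selected in colchicine to over-express P-gp and assayed without it, were exposed for 72 h to titrated compounds. An ATP-based luminescent viability signal gave AC50.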

[7] = target: Atrial natriuretic peptide receptor 2 (Homo sapiens) (UniProt P20594); assay: Natriuretic polypeptide receptor (hNpr2) antagonism - Pilot subtype selectivity assay (AID 1347050; calls by dose curve)
Sequence of Atrial natriuretic peptide receptor 2 (Homo sapiens) (P20594 whole entry, looked up): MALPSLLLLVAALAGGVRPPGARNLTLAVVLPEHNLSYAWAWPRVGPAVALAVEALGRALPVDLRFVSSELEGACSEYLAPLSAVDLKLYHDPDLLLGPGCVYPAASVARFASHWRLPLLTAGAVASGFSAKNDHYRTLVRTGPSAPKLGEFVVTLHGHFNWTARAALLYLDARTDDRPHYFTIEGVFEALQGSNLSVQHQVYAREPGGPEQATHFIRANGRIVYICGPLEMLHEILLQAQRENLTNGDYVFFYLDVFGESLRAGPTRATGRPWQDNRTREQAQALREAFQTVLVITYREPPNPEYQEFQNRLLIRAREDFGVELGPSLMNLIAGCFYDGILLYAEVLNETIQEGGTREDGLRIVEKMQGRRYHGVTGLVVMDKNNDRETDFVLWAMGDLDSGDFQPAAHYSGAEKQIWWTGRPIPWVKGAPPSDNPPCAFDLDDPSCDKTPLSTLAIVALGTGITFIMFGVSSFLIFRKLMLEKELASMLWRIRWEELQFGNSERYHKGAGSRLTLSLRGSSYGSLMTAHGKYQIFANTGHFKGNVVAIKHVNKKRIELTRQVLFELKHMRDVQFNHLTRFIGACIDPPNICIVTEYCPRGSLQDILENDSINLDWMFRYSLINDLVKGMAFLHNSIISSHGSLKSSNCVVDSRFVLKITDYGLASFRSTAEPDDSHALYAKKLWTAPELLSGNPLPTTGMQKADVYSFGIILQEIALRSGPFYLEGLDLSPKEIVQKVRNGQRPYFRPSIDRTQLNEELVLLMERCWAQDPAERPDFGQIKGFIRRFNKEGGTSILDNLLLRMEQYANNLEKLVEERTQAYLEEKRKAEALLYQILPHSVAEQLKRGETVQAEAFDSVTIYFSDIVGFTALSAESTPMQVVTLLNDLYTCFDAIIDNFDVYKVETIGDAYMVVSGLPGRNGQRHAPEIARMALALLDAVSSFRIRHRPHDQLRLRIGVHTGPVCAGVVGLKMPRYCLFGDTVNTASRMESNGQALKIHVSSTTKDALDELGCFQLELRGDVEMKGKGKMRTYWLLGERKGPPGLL
Procedure, shortened: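 Luminescence from a genetically encoded cGMP luciferase biosensor in hNpr2-expressing HEK293 cells is read before and 20 min after adding 1 nM hNppC. Test compounds, in interplate 1:5 titrations, are added 30-50 min ahead of the agonist.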

Structure (SMILES)	Potency [1]	Potency [2]	Potency [3]	Potency [4]	Potency [5]	Potency [6]	Potency [7]
COc1ccc(CCN(C)CCc2ccc(OC)c(OC)c2)cc1OC	inactive	inactive	inactive	inactive	–	–	–
Oc1ccc(Cn2cc[nH]c2=S)cc1	inactive	inactive	inactive	inactive	–	–	–
N[C@H](C(=O)O)[C@H](O)C(=O)O	inactive	inactive	inactive	inactive	–	–	–
O=c1[nH]ccc2c(O)cccc12	inactive	inactive	inactive	inactive	–	–	–
CC(=O)[C@H]1CCC2C3CC=C4C[C@@H](OS(=O)(=O)O)CC[C@]4(C)C3CC[C@@]21C (stereo not given in full)	inactive	inactive	inactive	inactive	–	–	–
CN1CCCC1CCOC(C)(c1ccccc1)c1ccc(Cl)cc1 (stereo not given)	inactive	inactive	inactive	inactive	–	–	–
Nc1ccc(-c2ccc3ccccc3n2)cc1	7.08 µM (active)	7.08 µM (active)	14.7 µM (active)	–	–	–	–
Cc1ccc2c(c1)C(N1CCN(C)CC1)=Nc1cccnc1N2	inactive	inactive	inactive	inactive	–	–	–
COc1ccc2c(c1)c(CC(=O)O)c(C)n2C(=O)c1ccccc1	inactive	inactive	inactive	inactive	–	–	–
N=C(N)SCCc1cnc[nH]1	inactive	inactive	inactive	inactive	–	–	–
O=C1Nc2ccc(I)cc2/C1=C/c1cc(Br)c(O)c(Br)c1	inactive	inactive	–	inactive	inactive	inactive	inactive
CCn1c(=O)[nH]c2cc(Cl)c(Cl)cc21	inactive	inactive	inactive	inactive	–	–	–
CC(=O)NCCc1c[nH]c2ccc(O)cc12	inactive	inactive	inactive	–	inactive	inactive	inactive
